Results reported in PubChem BioAssay AID953 (National Center for Advancing Translational Sciences (NCATS), 2007).
The list shows a part of the results. Results filed as inconclusive are left out. Active and inactive are the calls of the source. Calls follow the shape of the dose curve; as a rule, active = well fitted curve in the direction sought with a large enough effect; inconclusive = small, poorly fitted or top-dose-only effect, or effect the other way, or another doubt; inactive = no such curve, though single readings can be large or run the other way.

Experiment: Confirmation Concentration-Response Assay for Agonists of the Thyroid Stimulating Hormone Receptor: Activators of Intracellular cAMP Concentrations in Parental HEK 293
Excerpt: NIH Chemical Genomics Center [NCGC] NIH Molecular Libraries Screening Centers Network [MLSCN] MLSCN Grant: 1 X01 MH080680-01 PI Name: Dr. Marvin Gershengorn NCGC Assay Overview: This cell based assay utilized a cyclic nucleotide gated ion channel (CNG) as a biosensor for cAMP induction. HEK 293 cells stably expressing the modified CNG were purchased from BD biosciences (http://www.atto.com/products/actone/features_benefits.shtml) . Stimulation of cAMP production causes the CNG to open and subsequent membrane depolarization to occur. A fluorescent membrane potential dye (BD biosciences) was utilized to detect cAMP stimulation in cells. The cells were maintained in DMEM medium (Invitrogen) containing 10 % FBS (Hyclone), 100 units/ml Penicillin, 100 ug/ml Streptomycin (Invitrogen), and 250 ug/ml Geneticin (Invitrogen) and 1 ug/ml Puromycin (Invitrogen) at 37C in 5% CO2. This assay was used as a counterscreen to "Confirmation Concentration-Response Assay for Agonists of the Thyroid Stimulating Hormone Receptor", to control for compounds signaling through endogenous receptors and other targets of HEK 293 cells.
NCGC Assay Protocol Summary: High Throughput Screening. Freshly passaged cells were dispensed into 1536-well assay plates at 4 ul/well in DMEM containing phenol red (Invitrogen), 10% FCS (Hyclone), and 100 units/ml Penicillin, 100 ug/ml Streptomycin (Invitrogen) and incubated at 37 C with 5% CO2 for 20 to 36 hrs before the robotic screening. The screen was initiated by addition of 4 ul/well membrane potential dye containing 100 uM RO 20-1724 (Sigma Aldrich), followed by 60 min incubation at room temperature to allow for dye equilibration across the cell membrane. 23 nl/well compound or control was then added to the assay plates, which were incubated for additional 30 min before reading a Envision fluorescence plate reader (Perkin Elmer) in bottom-read mode for fluorescence intensity (emission at 590 nm). Keywords: cAMP, CNG Ion Channel, quantitative high throughput screening, qHTS, HTS, probe identification, CNG, cAMP, cyclic nucleotide gated ion channel PubChem

SMILES	outcome
O=C(CN1C(=O)NC2(CCCCC2)C1=O)NCCC1=CCCCC1	inactive
C=CCn1c(COc2ccccc2F)nnc1SCC(=O)N1CC(=O)Nc2ccccc21	inactive
Cc1ccc(Nc2nc(CSc3nnnn3-c3ccccc3)cc(=O)[nH]2)cc1	inactive
CCOC(=O)c1cnc(-n2nc(C)cc2C)nc1-n1nc(C)cc1C	inactive
CCOC(=O)CSc1nnc(NC(=O)c2cccc(S(=O)(=O)N3CCCCC3)c2)s1	inactive
O=C(COC(=O)C12CC3CC(CC(C3)C1)C2)NCc1ccco1	inactive
